{"source": "the supplement of paper PMC8728848", "binders": {"B1": {"name": "Epa15 (Candida glabrata) (protein)", "chain": "MGSSHHHHHHSSGLVPRGSHMASDPTTFPLGCSPEFTKTKKGLSMELYRYDYLPPGSYPCWDSAYLNPSYPRTGYKAKKLIATVDGVSGDINFKFNPKFGCKAIPDYLPSNFNYHEPITITNFTMILYGYFMPKTTAFHTFYVTADDLLFMNFGAGNAFDCCRREETADKFGNYAAYSVWGKKSLKNELTVYLHTGVYYPIRLFYNNRDYIAQLDIRFKTEHSNAIITNFTDYFYSVDDSSLGCPGLI"}}, "assay_in_all_cases": "glycan array binding signal (z-score within array); higher = stronger binding", "details_in_all_cases": "glycan notation: IUPAC condensed, linker removed", "key": {"[1]": {"target": "Fuc(a1-2)Gal(b1-3)[Fuc(a1-4)]GlcNAc", "summary_of_the_method": "(§1)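 Columns mapping to the same glycan were averaged after glycan names were converted to IUPAC-condensed notation. The data come from 3228 arrays in the Consortium for Functional Glycomics database, limited to those with an available protein sequence. Binding is reported as a within-array Z-score averaged across arrays of one protein sequence and across linkers.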"}, "[2]": {"target": "Fuc(a1-2)Gal(b1-4)[Fuc(a1-3)]GlcNAc", "summary_of_the_method": "as §1"}, "[3]": {"target": "Fuc(a1-2)Gal(b1-4)[Fuc(a1-3)]GlcNAc(b1-3)Gal(b1-4)[Fuc(a1-3)]GlcNAc(b1-3)Gal(b1-4)[Fuc(a1-3)]GlcNAc", "summary_of_the_method": "as §1"}, "[4]": {"target": "Fuc(a1-2)Gal(b1-4)[Fuc(a1-3)]GlcNAc(b1-3)[Neu5Ac(a2-6)Gal(b1-4)GlcNAc(b1-6)]Gal(b1-4)Glc", "summary_of_the_method": "as §1"}, "[5]": {"target": "Fuc(a1-2)[Gal(a1-3)]Gal(b1-3)GalNAc", "summary_of_the_method": "as §1"}, "[6]": {"target": "Fuc(a1-3)[Gal(b1-4)]GlcNAc(b1-2)Man(a1-3)[Fuc(a1-3)[Gal(b1-4)]GlcNAc(b1-2)Man(a1-6)]Man(b1-4)GlcNAc(b1-4)GlcNAc", "summary_of_the_method": "as §1"}, "[7]": {"target": "Gal(a1-3)Gal(b1-3)GlcNAc(b1-2)Man", "summary_of_the_method": "as §1"}, "[8]": {"target": "Gal(a1-3)Gal(b1-3)[Fuc(a1-4)]GlcNAc(b1-2)Man(a1-3)[Gal(a1-3)Gal(b1-3)[Fuc(a1-4)]GlcNAc(b1-2)Man(a1-6)]Man(b1-4)GlcNAc(b1-4)GlcNAc", "summary_of_the_method": "as §1"}, "[9]": {"target": "Gal(b1-3)Gal(b1-4)GlcNAc", "summary_of_the_method": "as §1"}, "[10]": {"target": "Gal(b1-3)GalNAc(b1-4)Gal(b1-4)Glc", "summary_of_the_method": "as §1"}, "[11]": {"target": "Gal(b1-3)GlcNAc(b1-2)Man", "summary_of_the_method": "as §1"}, "[12]": {"target": "Gal(b1-3)[Neu5Ac(a2-6)]GlcNAc", "summary_of_the_method": "as §1"}, "[13]": {"target": "Gal(b1-3)[Neu5Ac(a2-6)]GlcNAc(a1-4)Gal(b1-4)Glc", "summary_of_the_method": "as §1"}, "[14]": {"target": "Gal(b1-4)GlcNAc(b1-2)[Gal(b1-4)GlcNAc(b1-6)]Man(a1-6)[GlcNAc(b1-4)][Gal(b1-4)GlcNAc(b1-2)Man(a1-3)]Man(b1-4)GlcNAc(b1-4)GlcNAc", "summary_of_the_method": "as §1"}, "[15]": {"target": "Gal(b1-4)GlcNAc(b1-3)Gal(b1-4)GlcNAc(b1-2)[Gal(b1-4)GlcNAc(b1-3)Gal(b1-4)GlcNAc(b1-6)]Man(a1-6)[Gal(b1-4)GlcNAc(b1-3)Gal(b1-4)GlcNAc(b1-2)Man(a1-3)]Man(b1-4)GlcNAc(b1-4)GlcNAc", "summary_of_the_method": "as §1"}, "[16]": {"target": "Gal(b1-4)GlcNAc(b1-3)[Gal(b1-4)GlcNAc(b1-6)]GalNAc", "summary_of_the_method": "as §1"}, "[17]": {"target": "Gal(b1-4)GlcNAc(b1-6)[Gal(b1-3)]GlcNAc", "summary_of_the_method": "as §1"}, "[18]": {"target": "Gal3S(b1-4)Glc", "summary_of_the_method": "as §1"}, "[19]": {"target": "Gal3S(b1-4)GlcNAc", "summary_of_the_method": "as §1"}, "[20]": {"target": "Gal6S(b1-3)GlcNAc", "summary_of_the_method": "as §1"}, "[21]": {"target": "Gal6S(b1-4)Glc6S", "summary_of_the_method": "as §1"}, "[22]": {"target": "Gal6S(b1-4)GlcNAc6S", "summary_of_the_method": "as §1"}, "[23]": {"target": "GalNAc(b1-3)Gal(a1-4)Gal(b1-4)GlcNAc", "summary_of_the_method": "as §1"}, "[24]": {"target": "GalNAc3S(b1-4)[Fuc(a1-3)]GlcNAc", "summary_of_the_method": "as §1"}, "[25]": {"target": "Glc(b1-6)Glc", "summary_of_the_method": "as §1"}, "[26]": {"target": "GlcNAc(a1-4)Gal(b1-4)GlcNAc(b1-3)Gal(b1-4)GlcNAc(b1-3)Gal(b1-4)GlcNAc", "summary_of_the_method": "as §1"}, "[27]": {"target": "GlcNAc(b1-2)Gal(b1-3)GalNAc", "summary_of_the_method": "as §1"}, "[28]": {"target": "GlcNAc(b1-2)Man(a1-3)[GlcNAc(b1-4)][GlcNAc(b1-2)Man(a1-6)]Man(b1-4)GlcNAc(b1-4)[Fuc(a1-6)]GlcNAc", "summary_of_the_method": "as §1"}, "[29]": {"target": "GlcNAc(b1-3)Gal(b1-3)GalNAc", "summary_of_the_method": "as §1"}, "[30]": {"target": "GlcNAc(b1-3)Gal(b1-4)GlcNAc(b1-2)[GlcNAc(b1-3)Gal(b1-4)GlcNAc(b1-6)]Man(a1-6)[GlcNAc(b1-3)Gal(b1-4)GlcNAc(b1-2)Man(a1-3)]Man(b1-4)GlcNAc(b1-4)GlcNAc", "summary_of_the_method": "as §1"}, "[31]": {"target": "GlcNAc(b1-3)Gal(b1-4)GlcNAc(b1-6)[GlcNAc(b1-3)Gal(b1-3)]GalNAc", "summary_of_the_method": "as §1"}, "[32]": {"target": "GlcNAc(b1-3)[GlcNAc(b1-4)][GlcNAc(b1-6)]GlcNAc", "summary_of_the_method": "as §1"}, "[33]": {"target": "Kdn(a2-3)Gal(b1-4)GlcNAc", "summary_of_the_method": "as §1"}, "[34]": {"target": "Man(a1-2)Man(a1-2)Man(a1-3)[Man(a1-2)Man(a1-6)[Man(a1-3)]Man(a1-6)]Man(b1-4)GlcNAc(b1-4)GlcNAc", "summary_of_the_method": "as §1"}, "[35]": {"target": "Man(a1-3)[Man(a1-6)]Man", "summary_of_the_method": "as §1"}, "[36]": {"target": "Neu5Ac(a2-3)Gal(b1-3)GlcNAc(b1-2)Man(a1-3)[Neu5Ac(a2-3)Gal(b1-3)GlcNAc(b1-2)Man(a1-6)]Man(b1-4)GlcNAc(b1-4)GlcNAc", "summary_of_the_method": "as §1"}, "[37]": {"target": "Neu5Ac(a2-3)Gal(b1-3)GlcNAc(b1-2)[Neu5Ac(a2-3)Gal(b1-3)GlcNAc(b1-4)]Man(a1-6)[Neu5Ac(a2-3)Gal(b1-3)GlcNAc(b1-2)Man(a1-3)]Man(b1-4)GlcNAc(b1-4)GlcNAc", "summary_of_the_method": "as §1"}, "[38]": {"target": "Neu5Ac(a2-3)Gal(b1-4)GlcNAc(b1-3)Gal(b1-4)GlcNAc(b1-3)Gal(b1-4)GlcNAc(b1-2)Man(a1-3)[Neu5Ac(a2-3)Gal(b1-4)GlcNAc(b1-3)Gal(b1-4)GlcNAc(b1-3)Gal(b1-4)GlcNAc(b1-2)Man(a1-6)]GalNAc", "summary_of_the_method": "as §1"}, "[39]": {"target": "Neu5Ac(a2-3)Gal(b1-4)[Fuc(a1-3)]GlcNAc(b1-6)[Gal(b1-3)]GalNAc", "summary_of_the_method": "as §1"}, "[40]": {"target": "Neu5Ac(a2-3)Gal(b1-4)[Fuc(a1-3)]GlcNAc6S", "summary_of_the_method": "as §1"}, "[41]": {"target": "Neu5Ac(a2-8)Neu5Ac", "summary_of_the_method": "as §1"}, "[42]": {"target": "Neu5Gc(a2-3)Gal(b1-4)GlcNAc", "summary_of_the_method": "as §1"}, "[43]": {"target": "Neu5Gc(a2-8)Neu5Gc(a2-3)Gal(b1-4)GlcNAc", "summary_of_the_method": "as §1"}, "[44]": {"target": "Neu5Gc(a2-8)Neu5Gc(a2-6)Gal(b1-4)GlcNAc", "summary_of_the_method": "as §1"}}, "note": "The entries come from a sample that favours the strongest signals as a whole.", "data": [{"binder": "B1", "values": [{"measurement": "glycan array binding signal (z-score)", "setting": "[1]", "value": -0.446}, {"measurement": "glycan array binding signal (z-score)", "setting": "[2]", "value": -0.361}, {"measurement": "glycan array binding signal (z-score)", "setting": "[3]", "value": -0.446}, {"measurement": "glycan array binding signal (z-score)", "setting": "[4]", "value": -0.092}, {"measurement": "glycan array binding signal (z-score)", "setting": "[5]", "value": -0.127}, {"measurement": "glycan array binding signal (z-score)", "setting": "[6]", "value": -0.403}, {"measurement": "glycan array binding signal (z-score)", "setting": "[7]", "value": 1.8}, {"measurement": "glycan array binding signal (z-score)", "setting": "[8]", "value": 1.85}, {"measurement": "glycan array binding signal (z-score)", "setting": "[9]", "value": 0.625}, {"measurement": "glycan array binding signal (z-score)", "setting": "[10]", "value": 2.64}, {"measurement": "glycan array binding signal (z-score)", "setting": "[11]", "value": 0.38}, {"measurement": "glycan array binding signal (z-score)", "setting": "[12]", "value": 2.5}, {"measurement": "glycan array binding signal (z-score)", "setting": "[13]", "value": -0.269}, {"measurement": "glycan array binding signal (z-score)", "setting": "[14]", "value": -0.041}, {"measurement": "glycan array binding signal (z-score)", "setting": "[15]", "value": 2.71}, {"measurement": "glycan array binding signal (z-score)", "setting": "[16]", "value": 5.02}, {"measurement": "glycan array binding signal (z-score)", "setting": "[17]", "value": 5.53}, {"measurement": "glycan array binding signal (z-score)", "setting": "[18]", "value": -0.053}, {"measurement": "glycan array binding signal (z-score)", "setting": "[19]", "value": -0.488}, {"measurement": "glycan array binding signal (z-score)", "setting": "[20]", "value": 2.78}, {"measurement": "glycan array binding signal (z-score)", "setting": "[21]", "value": 4.58}, {"measurement": "glycan array binding signal (z-score)", "setting": "[22]", "value": 10.6}, {"measurement": "glycan array binding signal (z-score)", "setting": "[23]", "value": 0.652}, {"measurement": "glycan array binding signal (z-score)", "setting": "[24]", "value": -0.141}, {"measurement": "glycan array binding signal (z-score)", "setting": "[25]", "value": -0.464}, {"measurement": "glycan array binding signal (z-score)", "setting": "[26]", "value": -0.452}, {"measurement": "glycan array binding signal (z-score)", "setting": "[27]", "value": -0.411}, {"measurement": "glycan array binding signal (z-score)", "setting": "[28]", "value": -0.557}, {"measurement": "glycan array binding signal (z-score)", "setting": "[29]", "value": -0.444}, {"measurement": "glycan array binding signal (z-score)", "setting": "[30]", "value": 0.605}, {"measurement": "glycan array binding signal (z-score)", "setting": "[31]", "value": -0.188}, {"measurement": "glycan array binding signal (z-score)", "setting": "[32]", "value": -0.536}, {"measurement": "glycan array binding signal (z-score)", "setting": "[33]", "value": -0.317}, {"measurement": "glycan array binding signal (z-score)", "setting": "[34]", "value": -0.285}, {"measurement": "glycan array binding signal (z-score)", "setting": "[35]", "value": -0.303}, {"measurement": "glycan array binding signal (z-score)", "setting": "[36]", "value": 0.415}, {"measurement": "glycan array binding signal (z-score)", "setting": "[37]", "value": -0.226}, {"measurement": "glycan array binding signal (z-score)", "setting": "[38]", "value": 2.56}, {"measurement": "glycan array binding signal (z-score)", "setting": "[39]", "value": 1.87}, {"measurement": "glycan array binding signal (z-score)", "setting": "[40]", "value": -0.461}, {"measurement": "glycan array binding signal (z-score)", "setting": "[41]", "value": -0.571}, {"measurement": "glycan array binding signal (z-score)", "setting": "[42]", "value": -0.437}, {"measurement": "glycan array binding signal (z-score)", "setting": "[43]", "value": -0.346}, {"measurement": "glycan array binding signal (z-score)", "setting": "[44]", "value": -0.395}]}]}
